The list is not random: actives were taken first. Their share in the collection is about 9.4%.
Pf growth 48h = P. falciparum growth inhibition at 48 hours (one generation); Potency, µM (top dose mostly 28.7 µM), inactives show at the top dose activity change, negative = inhibition, usual class: inhibitors; 310,000 tested, 5.9% active; P. falciparum luciferase growth in erythrocytes, 48 h; AID 504832; further: on the % scale 0 is the no-effect control and ±100 the full control effect
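Luminescence readout; reporter = integrated firefly luciferase in P. falciparum. RBC culture at 2% hematocrit, 0.1% parasitemia final, 37 C/5% CO2; decreased signal taken as growth inhibition.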
SARS PLP yeast = SARS-CoV PLP inhibition in yeast. Potency, µM (doses to about 32.9 µM), for inactives: at the highest dose activity, positive = growth rescue, most hits filed as activators. S. cerevisiae expressing SARS-CoV PLpro, growth rescue. 330,000 tested, 0.19% active; calls by dose curve; further: 0% is about no effect; nearly all actives have a fitted effect of over 55% in size
AMA1-RON2 inh = disrupts binding of P. falciparum AMA1 to RON2; AlphaScreen AMA1-biotinylated RON2 peptide binding; 360,000 tested, 0.2% active; Potency, µM (highest dose often 58.2 µM), for the others: at the top dose activity change, negative = inhibition, actives largely listed as inhibitors;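 further: 0% = vehicle wells and -100% = peptide control; nearly all actives have a fitted effect of over 45% in size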
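AMA1 (3D7) with his tag at 25 nM final met compounds first, then biotinylated RON2 peptide at 25 nM; detection used donor plus acceptor beads, 10 µg/mL apiece, read by AlphaScreen after 30 min at room temperature.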
Pf growth 96h = P. falciparum growth inhibition at 96 hour, primary screen for plastid delayed-death inhibitors. P. falciparum luciferase reporter growth, 96 h. Potency, µM (highest dose often 28.7 µM), for inactives: at the top dose activity change, negative = inhibition, actives largely listed as inhibitors. 320,000 tested, 6.9% active. AID 504834; further: on the % scale 0 is the no-effect control and ±100 the full control effect
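Two parasite generations (96 h, 37 C, 5% CO2) of compound exposure in infected erythrocytes (0.05% parasitemia, 2% hematocrit). Luciferase-reporter P. falciparum; decreased luminescence indicates inhibited growth, aimed at apicoplast-acting delayed death.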
An asterisk follows results filed as active; u = inconclusive; x = not tested or not shown; [ ] = dose if it differs, or a comment. Unless noted, the call rests on the fitted dose curve; in most records, active means well fitted curve in the direction sought with a large enough effect; inconclusive means small, poorly fitted or top-dose-only effect, or another doubt; inactive means no such curve, though single readings can be large; an effect the other way counts as inactive or inconclusive. Potency means the concentration at half of the fitted maximal effect.

SMILES | Pf growth 48h | SARS PLP yeast | AMA1-RON2 inh | Pf growth 96h
Cc1cnccc1CN(C)Cc1nc(Cc2ccccc2Cl)no1 | 9.3µM* | -1% | 0% | -25%
CC(C(=O)Nc1ccccc1)N1CCN(C(=O)c2ccco2)CC1 (stereo not given) | -21% | -16% | -3% | -21%
CN1CC=C(c2c[nH]c3ccccc23)CC1 | 2.6µM* | -14% | 7% | 24%
CC1CCC2(CC1)NC(=O)N(NC(=O)c1ccc(OC(C)C)cc1)C2=O (stereo not given) | 13% | -2% | -1% | 28%
Cc1ccc(/C=N/Nc2cn[nH]c(=O)n2)o1 | 35% | 0% | 44% | 11%
O=c1[nH]cc(C(F)(F)F)cc1NS(=O)(=O)c1ccc([N+](=O)[O-])cc1 | -26% | -6% | -4% | -16%
Fc1ccc(Cn2nnnc2CN2CCN(C3CCCC3)CC2)cc1 | -2% | 14% | 24% | 0%
COc1ccc(N2CCN(C(=O)C3CCCN(c4ncnc5c4nc4n5CCCCC4)C3)CC2)cc1 (stereo not given) | 12µM* | -2% | -7% | 4%
CCCCCc1c(O)nc(SCC(=O)NCC2CCCO2)[nH]c1=O (stereo not given) | 4% | -19% | -1% | 0.47µM*
O=S(=O)(O)c1cccc2c(N=Nc3ccc(O)c4ncccc34)cccc12 | u | u | -89% | -17%
CCOC(=O)Nc1ccc2c(c1)N(C(=O)N(CC)CC)c1ccccc1CC2 | 12µM* | -134% | 5%[11.6 µM] | u
CNS(=O)(=O)c1cnccc1N1CCN(c2cccc(Cl)c2)CC1 | u | x | -8% | u
Cc1ccc(S(=O)(=O)Nc2ccc(C(=O)NCc3cccnc3)cc2)cc1 | 3% | -5% | -9% | u
COc1ccc(C(=O)c2c(N)sc3c2CCN(C(=O)OC(C)(C)C)C3)cc1 | 13µM* | 0% | 57% | u
CCOC(=O)NC(=O)c1cn(-c2ccc(OC)cc2)c(=O)[nH]c1=O | x | 2% | 12% | 0%
CC(C)Oc1ccc(C(=O)N2CCC(CCC(=O)NC3CC3)CC2)cc1 | x | x | 6% | x
CCC(C)(C)NC(=O)Nc1cc(Cl)ccc1OC | u | 3% | -17% | -1%
CC1CC(C)CN(CCCNC(=O)CCNC(=O)Cn2ccc3ccccc3c2=O)C1 (stereo not given) | x | -6% | -6% | 5.2µM*
COc1ccc(C(F)(F)F)cc1N/C=C\c1nnnn1-c1ccccc1 | u | 2% | 4% | 9%
Cc1cc(C(=O)CSc2nnc(-c3cccc(F)c3)n2N)c(C)n1Cc1ccc2c(c1)OCO2 | 12µM* | -5% | u | 17µM*
CCCCCCn1c(CN2CCN(C(=O)c3ccco3)CC2)nc2c1c(=O)n(C)c(=O)n2C | u | -9% | 2% | u
Cc1nc(N2CCCCC2)c2c(C)c(C(=O)Nc3cccc(C(F)(F)F)c3)sc2n1 | 2.6µM* | -3% | -6% | -30%
Cc1cc(NC(=O)CCC(=O)N(c2ccccc2)C(C(=O)NC2CCCC2)c2ccccc2C)no1 (stereo not given) | 13µM* | 0% | -3% | u
Brc1ccc(-c2cnc3n2CCCC3)cc1 | u | 0% | -1% | -7%[5.75 µM]
Cc1csc(-c2cnn(-c3ccccc3)c2NC(=O)c2cccc(C(F)(F)F)c2)n1 | x | -10% | 9% | 10µM*
CCCSc1ccc([C@@H]2[C@H]3C(=O)N(CC)C(=O)[C@H]3[C@]3(C(=O)OC)CCCN23)cc1 | 9.3µM* | 0% | -1% | 15µM*
C=CCN=C(NC#N)SC | 0.23µM* | 0% | 3% | 26%
O=C(c1ccc(OC2CCN(Cc3cccc(OCCO)c3)CC2)cc1)N1CCCC1 | u | 1% | -1% | 0%
CNc1ccccc1C(C)(C)c1cc(-c2cc(C)cc(C)c2)no1 | u | -25% | u | 9.3µM*
Cc1ccc(S(=O)(=O)N(Cc2n[nH]c(=S)n2-c2ccccc2)c2ccccc2)cc1 | 2.3µM* | 0% | 66% | u

Screens from PubChem BioAssay.
